ALDH1A1 inh = qHTS Assay for Inhibitors of Aldehyde Dehydrogenase 1 (ALDH1A1). Aldehyde dehydrogenase 1A1 (Homo sapiens), P00352. Purified ALDH1A1, NADH fluorescence, propionaldehyde substrate. Potency, µM (top dose mostly 75.3 µM), without a hit: top-dose activity, negative = inhibition, hits mostly inhibitors. 7.3% of 220,000 active; active = well fitted inhibition curve with a large enough effect, not every such curve was filed as active; inconclusive = small, poorly fitted or top-dose-only effect, or another doubt; inactive = no such curve, though single readings can be large or run the other way;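 note: potency is the fitted concentration of half-maximal effect; plate controls were no enzyme wells and a reference inhibitor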
Target sequence (P00352 whole entry, looked up): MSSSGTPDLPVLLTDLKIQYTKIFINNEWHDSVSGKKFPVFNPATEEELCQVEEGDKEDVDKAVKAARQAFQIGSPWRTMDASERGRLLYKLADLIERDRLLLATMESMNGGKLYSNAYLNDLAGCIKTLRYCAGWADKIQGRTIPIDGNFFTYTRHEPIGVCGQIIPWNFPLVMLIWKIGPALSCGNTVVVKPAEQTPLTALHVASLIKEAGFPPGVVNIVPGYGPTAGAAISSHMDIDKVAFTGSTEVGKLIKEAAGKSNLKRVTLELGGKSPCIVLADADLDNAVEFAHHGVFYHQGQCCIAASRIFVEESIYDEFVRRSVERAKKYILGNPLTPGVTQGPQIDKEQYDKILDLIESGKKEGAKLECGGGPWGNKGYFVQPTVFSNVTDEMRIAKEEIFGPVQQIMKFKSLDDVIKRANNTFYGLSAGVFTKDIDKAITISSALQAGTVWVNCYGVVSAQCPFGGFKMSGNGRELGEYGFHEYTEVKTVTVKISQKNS
PNC assembly inh = High Content Assay for Compounds that inhibit the Assembly of the Perinucleolar Compartment; PC3M PTB-GFP, PNC prevalence imaging, 16 h; hits give low values; activity change (PNC), negative = inhibition, % at 10 µM; 3.1% of 140,000 active;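 active = readout at or below -70, meaning at least 70% loss of cells showing the perinucleolar compartment, a nuclear body marking cancer cells; inconclusive = readout between -30 and a set limit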;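 note: plate controls were DMSO wells for no effect and camptothecin positive control wells for full effect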
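Compounds are pinned in duplicate onto adhered PC3M cells stably expressing GFP-tagged PTB and incubated 16 h at 37 C. Cells are then fixed, nuclei stained with Hoechst, and PNC-positive cells counted.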
HTT cytoprotect = qHTS Multiplex Assay to Identify Dual Action Probes in a Cell Model of Huntington: Cytoprotection (ATP); PC12 HTT-Q103 induced, cytoprotection, ATP luminescence, 40 h; Potency, µM (highest dose often 56.4 µM), for inactives: cytoprotection (ATP increase), actives largely listed as activators; 0.14% of 230,000 active; note: potency is the fitted concentration of half-maximal effect; % of control where 0% means no effect; nearly all actives have a fitted effect of over 45% in size
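Rat PC12, Q103 Htt exon1-GFP fusion, ecdysone promoter; tebufenozide inducer 100 nM final; compound titration; qHTS, 1500 cells/well; ATPlite luminescent read.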
HttQ103 aggreg = qHTS Multiplex Assay to Identify Dual Action Probes in a Cell Model of Huntington: Aggregate Formation (GFP) | 1.1% of 220,000 active | PC12 HttQ103-GFP aggregates, Acumen cytometry, 40 h | AID 1688, 2009 | Potency, µM (doses to about 46.1 µM), without a hit: top-dose activity change, negative = inhibition, actives largely listed as inhibitors; note: potency is the fitted concentration of half-maximal effect; % is set by controls: 0 for no effect and ±100 for the full control effect; nearly all actives have a fitted effect of over 60% in size
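PC12 cells stably carrying ecdysone-inducible HTT exon 1 Q103–GFP were induced with tebufenozide (100 nM final) and treated with library compounds in titration. GFP aggregates in lysates were counted by laser scanning cytometry.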
HPGD block = qHTS Assay for Inhibitors of HPGD (15-Hydroxyprostaglandin Dehydrogenase); 15-hydroxyprostaglandin dehydrogenase [NAD(+)] (Homo sapiens), P15428; purified HPGD, NADH fluorescence kinetic, PGE2 substrate; Potency, µM, for inactives: at the top dose activity change, negative = inhibition, usual class: inhibitors; 4.3% of 150,000 active; AID 894, 2007; active = well fitted inhibition curve with a large enough effect, not every such curve was filed as active; inconclusive = small, poorly fitted or top-dose-only effect, or another doubt; inactive = no such curve, though single readings can be large or run the other way; note: potency is the fitted concentration of half-maximal effect; % is set by controls: 0 for no effect and ±100 for the full control effect
Target sequence (P15428 whole entry, looked up): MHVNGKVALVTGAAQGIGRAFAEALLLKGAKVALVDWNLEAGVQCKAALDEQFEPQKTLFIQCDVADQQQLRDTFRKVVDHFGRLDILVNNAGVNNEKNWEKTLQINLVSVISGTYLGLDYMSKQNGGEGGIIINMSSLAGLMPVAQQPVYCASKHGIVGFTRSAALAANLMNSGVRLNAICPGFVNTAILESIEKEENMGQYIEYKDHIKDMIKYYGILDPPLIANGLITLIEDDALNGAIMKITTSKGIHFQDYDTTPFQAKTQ
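NADH formation kinetics: reaction with 30 uM PGE2 and 1 mM NAD+ (final), 20 nM enzyme, Tris-HCl pH 8 with Tween 20, after 15 min compound preincubation at room temperature. Fluorescence change, last versus first of five reads.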
CBFb RUNX1 block = qHTS Assay for Compounds Blocking the Interaction Between CBF-beta and RUNX1 for the Treatment of Acute Myeloid Leukemia. Runt-related transcription factor 1 (Homo sapiens) + Core-binding factor subunit beta …. AlphaScreen CBFb-His/RUNX1-biotin binding, biochemical. Potency, µM (series often up to 59.8 µM), for the others: at the highest dose activity, negative = inhibition, actives largely listed as inhibitors. 230,000 tested, under 10 active; note: % of control where 0% means no effect
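AlphaScreen binding: CBFb-His and RUNX1-biotin (30 nM each) preincubated 20 min, compound added for 15 min, then nickel and streptavidin beads for 90 min, all at room temperature. Disruption of the interaction by any mechanism counts as activity.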
Numbers without * were called inactive; [ ] = dose if it differs, or a comment. Most compounds without a hit are left out; they make up all but 11% or so of the library. Unless noted, calls come from the whole dose curve; as a rule, active = well fitted curve in the direction sought with a large enough effect; inconclusive = small, poorly fitted or top-dose-only effect, or another doubt; inactive = no such curve, though single readings can be large; an effect the other way counts as inactive or inconclusive.

`COc1cc(C2C(C#N)=C(N)Oc3cc(C)n(CC4CCCO4)c(=O)c32)cc2c1OCO2` (configuration not stated) gave ALDH1A1 inh 25µM*, PNC assembly inh 13, HTT cytoprotect -19%[0.074 µM], HttQ103 aggreg 17%, HPGD block -19% and CBFb RUNX1 block 3%.
`O=C1C2Sc3[nH]c(=O)sc3C(c3ccccc3)C2C(=O)N1c1ccccc1` (configuration not stated) gave ALDH1A1 inh inconclusive, PNC assembly inh -20, HTT cytoprotect 1%, HttQ103 aggreg 21%, HPGD block -17% and CBFb RUNX1 block -2%.
`COc1cc(C2NC(=O)NC(O)(C(F)(F)F)C2C(=O)c2ccc(Cl)cc2)ccc1O` (configuration not stated) gave ALDH1A1 inh inconclusive, PNC assembly inh 27, HTT cytoprotect -3%, HttQ103 aggreg -2%, HPGD block -15% and CBFb RUNX1 block 1%.
Screening Cc1c(N=Cc2ccc(O)c(Br)c2)cccc1[N+](=O)[O-] returned ALDH1A1 inh 22µM*, PNC assembly inh inconclusive, HttQ103 aggreg -12%, HPGD block inconclusive and CBFb RUNX1 block -23%.
Screening COc1ccc(C(=O)NCC(=O)OCC(=O)NC2CCCC2)cc1 returned ALDH1A1 inh inconclusive, HTT cytoprotect 3%, HttQ103 aggreg -7% and CBFb RUNX1 block -5%.
For O=C(CCS(=O)(=O)c1cccc2nonc12)N1CCCc2ccccc21 the results were ALDH1A1 inh 11µM*, PNC assembly inh 3, HTT cytoprotect -10%, HttQ103 aggreg 3%, HPGD block -15% and CBFb RUNX1 block 5%.
COc1ccccc1N1CCN(CCN(C(=O)c2ccc(I)cc2)c2ccccn2)CC1 was read as HTT cytoprotect -9%[1.9 µM].
For CCC(Sc1ncnc2c1nnn2-c1ccc(F)cc1)C(=O)OC (configuration not stated) the results were ALDH1A1 inh -14%, PNC assembly inh 2, HTT cytoprotect -18%, HttQ103 aggreg 22%, HPGD block -12% and CBFb RUNX1 block 0%.
`O=C(O)CSc1nnnn1-c1ccccc1` gave ALDH1A1 inh 3%, PNC assembly inh inconclusive, HTT cytoprotect -5%, HttQ103 aggreg -14%, HPGD block -7% and CBFb RUNX1 block 2%.
`CCC(C)(NC(=O)c1ccc2c(c1)OCO2)C(=O)NC1CCCCC1` (configuration not stated) gave ALDH1A1 inh -4%, HTT cytoprotect 4%, HttQ103 aggreg -30% and CBFb RUNX1 block 3%.
COc1ccc(Cl)cc1Nc1cc(C)nc2nc(C)nn12 was read as ALDH1A1 inh -3%, PNC assembly inh 26, HTT cytoprotect -1%, HttQ103 aggreg 12%, HPGD block 3.5µM* and CBFb RUNX1 block 0%[2.36 µM].
CC1(C)CC(=O)C2=C(C1)NC(SCC(=O)Nc1ccccc1)=C(C#N)C21CCCCC1 was read as ALDH1A1 inh 22µM*, PNC assembly inh 9, HTT cytoprotect -15%, HttQ103 aggreg -20%, HPGD block inconclusive and CBFb RUNX1 block -3%.
Screening O=C1c2ccccc2C(O)(c2ncc[nH]2)N1CCc1ccccc1 (configuration not stated) returned ALDH1A1 inh 14µM*, PNC assembly inh 8, HTT cytoprotect 3%, HttQ103 aggreg 7%, HPGD block -10% and CBFb RUNX1 block 3%.
For O=C(Nc1ccccc1)N1CCCC2(CCN(C(=O)c3cc(C(F)(F)F)cc(C(F)(F)F)c3)CC2)C1 the results were ALDH1A1 inh 5%, HTT cytoprotect inconclusive and HPGD block -9%.
For COc1ccc(-c2noc(CCC(=O)NCc3cccnc3)n2)cc1 the results were ALDH1A1 inh 14%, PNC assembly inh 22, HTT cytoprotect -20%, HttQ103 aggreg -8% and CBFb RUNX1 block -2%.
`O=c1cc(CSc2ccccc2)[nH]c(=S)[nH]1` gave ALDH1A1 inh 28µM*, PNC assembly inh -25, HTT cytoprotect 3%, HttQ103 aggreg 7%, HPGD block -11% and CBFb RUNX1 block 1%.
For O=C(CSc1ccc2c(c1)OCCO2)NCc1ccco1 the results were ALDH1A1 inh 14µM*, PNC assembly inh -10, HTT cytoprotect -11%, HttQ103 aggreg 9%, HPGD block 25µM* and CBFb RUNX1 block 5%.
Cc1nnc(SCc2ccc(F)cc2)s1 was read as ALDH1A1 inh 4%, PNC assembly inh inconclusive, HTT cytoprotect 1%, HttQ103 aggreg 3%, HPGD block -10% and CBFb RUNX1 block 1%.
CCOC(=O)CNS(=O)(=O)c1ccc(C(=O)O)cc1 was read as ALDH1A1 inh -1%, PNC assembly inh 23, HTT cytoprotect -20%[0.074 µM], HttQ103 aggreg 4%, HPGD block -7% and CBFb RUNX1 block 4%.
CCC(C)(C(=O)NC1CCCC1)N(Cc1cccs1)C(=O)Cc1cccs1 (configuration not stated) was read as ALDH1A1 inh -6%, PNC assembly inh 15, HTT cytoprotect 2%, HttQ103 aggreg -3%, HPGD block 4% and CBFb RUNX1 block 4%.
Screening Nc1ccc(Nc2ccccc2)c(Cl)c1 returned ALDH1A1 inh 14µM*, PNC assembly inh -23, HTT cytoprotect -18%, HttQ103 aggreg inconclusive, HPGD block -18% and CBFb RUNX1 block -21%.
CS(=O)(=O)N1CCCC(C(=O)NCc2ccccn2)C1 (configuration not stated) was read as ALDH1A1 inh -13%, PNC assembly inh -110*, HTT cytoprotect 2%, HttQ103 aggreg 0%, HPGD block -2% and CBFb RUNX1 block -9%.
Clc1ccc2[nH]c3c(NCCCN4CCOCC4)ncnc3c2c1 was read as ALDH1A1 inh inconclusive, PNC assembly inh -24, HTT cytoprotect 6%, HttQ103 aggreg inconclusive, HPGD block inconclusive and CBFb RUNX1 block -2%.
Screening COc1ccc(C(=O)c2ccccc2)c(OCC(=O)NC2CC2)c1 returned ALDH1A1 inh -2%, HTT cytoprotect -45%, HttQ103 aggreg -8% and CBFb RUNX1 block -4%.
`CC[C@@H]1OC(=O)[C@H](C)[C@H](O[C@@H]2C[C@](C)(OC)[C@H](O)[C@H](C)O2)[C@H](C)[C@H](O[C@@H]2O[C@@H](C)C[C@@H](N(C)C)[C@@H]2O)[C@](C)(O)C[C@H](C)C(=O)[C@H](C)[C@H](O)[C@]1(C)O` gave ALDH1A1 inh 4%[20.9 µM], HTT cytoprotect -53%[17.1 µM], HPGD block -1% and CBFb RUNX1 block -3%[21.7 µM].
Screening CCc1nnc(NC(=O)c2ccc(Cl)c(S(=O)(=O)N3CCc4ccccc4C3)c2)s1 returned ALDH1A1 inh -1%, PNC assembly inh -1, HTT cytoprotect -6%[10 µM], HttQ103 aggreg 3%, HPGD block -11% and CBFb RUNX1 block 1%.
`O=[N+]([O-])c1c(NCCCO)cc(Sc2nc3ccccc3s2)c2nonc12` gave ALDH1A1 inh 16µM*, PNC assembly inh 47, HTT cytoprotect -132%, HttQ103 aggreg 6.3µM*, HPGD block 2.8µM* and CBFb RUNX1 block -1%.
